Experimental data as given in PMC4336329 (PLoS ONE, 2015).
The whole screen tested about 310,000 compounds, of which about 14,000 (4.5%) showed an effect of 50% or more. The effect is printed as a negative number. The entries come from a sample that favours strong results as a whole.

Molecular target: human ether-à-go-go-related gene (hERG) potassium channel (human, UniProt Q12809)
Assay: primary screen, population patch clamp on CHO cells stably expressing hERG; higher = less effect of the substance
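Note: peak tail current of the secondary pulse compared with the same well before compound.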

Chain of human ether-à-go-go-related gene (hERG) potassium channel (Q12809 whole entry, looked up): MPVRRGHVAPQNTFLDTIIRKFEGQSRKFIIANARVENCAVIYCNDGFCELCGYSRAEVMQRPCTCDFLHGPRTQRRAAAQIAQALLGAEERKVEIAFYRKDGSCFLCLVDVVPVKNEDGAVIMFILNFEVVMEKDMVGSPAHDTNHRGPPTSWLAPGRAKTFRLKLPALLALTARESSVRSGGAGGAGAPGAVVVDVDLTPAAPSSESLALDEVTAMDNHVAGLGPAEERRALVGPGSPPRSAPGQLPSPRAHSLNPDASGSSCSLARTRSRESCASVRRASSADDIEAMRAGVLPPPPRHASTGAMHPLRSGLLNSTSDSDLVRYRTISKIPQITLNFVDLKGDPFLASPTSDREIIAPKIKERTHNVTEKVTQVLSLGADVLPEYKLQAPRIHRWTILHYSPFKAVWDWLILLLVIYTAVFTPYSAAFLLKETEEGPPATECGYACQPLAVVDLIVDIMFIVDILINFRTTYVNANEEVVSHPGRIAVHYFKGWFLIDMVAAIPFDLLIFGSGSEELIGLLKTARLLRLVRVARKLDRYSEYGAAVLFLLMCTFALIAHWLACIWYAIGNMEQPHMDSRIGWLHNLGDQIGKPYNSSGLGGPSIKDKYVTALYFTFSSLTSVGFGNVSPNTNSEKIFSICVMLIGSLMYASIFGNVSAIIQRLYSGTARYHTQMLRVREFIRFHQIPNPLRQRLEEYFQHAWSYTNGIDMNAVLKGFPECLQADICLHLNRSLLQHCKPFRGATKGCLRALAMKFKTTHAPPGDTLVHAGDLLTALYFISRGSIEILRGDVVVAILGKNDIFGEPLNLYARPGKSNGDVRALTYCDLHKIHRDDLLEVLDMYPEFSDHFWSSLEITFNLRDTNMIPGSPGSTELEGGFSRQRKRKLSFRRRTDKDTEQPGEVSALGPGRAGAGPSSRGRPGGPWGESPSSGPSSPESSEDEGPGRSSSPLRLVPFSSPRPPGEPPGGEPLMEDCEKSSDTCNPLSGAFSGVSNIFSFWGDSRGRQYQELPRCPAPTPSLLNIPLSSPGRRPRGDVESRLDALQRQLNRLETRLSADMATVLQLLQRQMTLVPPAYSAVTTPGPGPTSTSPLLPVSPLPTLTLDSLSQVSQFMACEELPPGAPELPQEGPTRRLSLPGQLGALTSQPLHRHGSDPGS

Question: How did the “hERG current change (%, negative = inhibition) at 10uM” value turn out when `CCc1ccc(C(=O)NC(CC(C)C)C(=O)O)cc1` (stereo not shown) was run?
Answer: -2.4%

Question: Which “hERG current change (%, negative = inhibition) at 10uM” value does the source give for `Cc1cccc(CNC(=O)c2ccc(NC(=O)C3=CSCCO3)cc2)c1` here?
Answer: 5.08%

Question: `CCS(=O)(=O)c1ccc(O)c(NC(=O)COc2ccc(OC)cc2)c1` was tested. Which “hERG current change (%, negative = inhibition) at 10uM” value did it give?
Answer: 1.82%

Question: With `O=C(Nc1cccc(C(F)(F)F)c1)C1CCCN1S(=O)(=O)c1cccc2cccnc12` (stereo not shown) as the compound, how does the “hERG current change (%, negative = inhibition) at 10uM” value read?
Answer: -12.4%

Question: Which “hERG current change (%, negative = inhibition) at 10uM” value does the source give for `Cc1ccc(S(=O)(=O)N2C(=O)CCC2C(=O)Nn2cnnc2)cc1` (stereo not shown) here?
Answer: 5.62%

Question: For `CCCCn1c(N)c(Sc2ccc(C)cc2)c(=O)[nH]c1=O`, which “hERG current change (%, negative = inhibition) at 10uM” value is on record?
Answer: 2%

Question: `COc1ccc(S(=O)(=O)N2CCN(C(=O)COc3ccc(C)c(C)c3)CC2)cc1OC` was tested. Which “hERG current change (%, negative = inhibition) at 10uM” value did it give?
Answer: -37.1%

Question: Which “hERG current change (%, negative = inhibition) at 10uM” value does the source give for `CN1CCc2c(sc(NC(=O)C3CCCN3S(=O)(=O)c3ccc(Cl)s3)c2C(N)=O)C1.Cl` (stereo not shown) here?
Answer: -63.6%

Question: How did the “hERG current change (%, negative = inhibition) at 10uM” value turn out when `COc1ccc(CC(=O)Nc2cc(C)ccn2)cc1` was run?
Answer: 6.87%

Question: How did the “hERG current change (%, negative = inhibition) at 10uM” value turn out when `Cl.O=C(CN1CCCC1)NCc1ccccc1` was run?
Answer: 15.6%

Question: How did the “hERG current change (%, negative = inhibition) at 10uM” value turn out when `CCN(CC)S(=O)(=O)c1ccc(-c2cn3cc(Cl)ccc3n2)cc1` was run?
Answer: 2.07%

Question: For `O=C(COC(=O)CSc1ccc([N+](=O)[O-])cc1)NCCCc1ccccc1`, which “hERG current change (%, negative = inhibition) at 10uM” value is on record?
Answer: 4.5%

Question: `CN1CCN(C(=O)/C(=C/c2ccc(F)cc2)NC(=O)c2ccccc2)CC1` was tested. Which “hERG current change (%, negative = inhibition) at 10uM” value did it give?
Answer: -77.8%

Question: How did the “hERG current change (%, negative = inhibition) at 10uM” value turn out when `COc1ccc(S(=O)(=O)Cc2ccc(C(=O)N3CCN(c4ccccn4)CC3)o2)cc1` was run?
Answer: -27.9%

Question: How did the “hERG current change (%, negative = inhibition) at 10uM” value turn out when `COc1cc2c(cc1OC)C(C)N(C(=O)Nc1cc(C)cc(C)c1)CC2` (stereo not shown) was run?
Answer: 4.95%

Question: Which “hERG current change (%, negative = inhibition) at 10uM” value does the source give for `COc1ccc(-c2[nH]ncc2CN2CCN(Cc3cccs3)CC2)cc1F` here?
Answer: -31.2%

Question: For `O=C(c1ccc(N2CCN(C3CC(=O)N(Cc4cccs4)C3=O)CC2)cc1)c1cccnc1` (stereo not shown), which “hERG current change (%, negative = inhibition) at 10uM” value is on record?
Answer: -73.5%

Question: For `COc1cccc(CN2CCN(Cc3ccc(C)o3)CC2CCO)c1` (stereo not shown), which “hERG current change (%, negative = inhibition) at 10uM” value is on record?
Answer: -21.2%

Question: `CCc1cc(Cn2nc(-c3ccccc3)cc2C(=O)NCCOC)on1` was tested. Which “hERG current change (%, negative = inhibition) at 10uM” value did it give?
Answer: -9.96%

Question: Which “hERG current change (%, negative = inhibition) at 10uM” value does the source give for `C/C(=N/OC(=O)c1c(-c2c(Cl)cccc2Cl)noc1C)c1cnccn1` here?
Answer: -1.72%

Question: `COc1cc(C(=O)O)cc(NC(=O)c2cccs2)c1OC` was tested. Which “hERG current change (%, negative = inhibition) at 10uM” value did it give?
Answer: 13%

Question: For `COc1ccc(C(=O)NCCNc2nc3cc(C)c(C)cc3cc2C)cc1`, which “hERG current change (%, negative = inhibition) at 10uM” value is on record?
Answer: 7.22%

Question: With `Cc1ccc2nc(-c3ccc(N4C(=NC(=O)CCC(=O)O)SC5CS(=O)(=O)CC54)cc3)sc2c1` (stereo not shown) as the compound, how does the “hERG current change (%, negative = inhibition) at 10uM” value read?
Answer: -19.3%

Question: With `O=C(NCc1ccco1)C1CCCN(S(=O)(=O)c2ccc(Cl)cc2)C1` (stereo not shown) as the compound, how does the “hERG current change (%, negative = inhibition) at 10uM” value read?
Answer: -13.2%

Question: How did the “hERG current change (%, negative = inhibition) at 10uM” value turn out when `CC(C)C(=O)NC(c1cccs1)c1cc([N+](=O)[O-])c2cccnc2c1O` (stereo not shown) was run?
Answer: 31.7%

Question: How did the “hERG current change (%, negative = inhibition) at 10uM” value turn out when `O=C(NCCN1CCOCC1)c1ccc(Cl)c(S(=O)(=O)N2CCCCC2)c1` was run?
Answer: -58.3%

Question: `Cc1oc(-c2ccc(Cl)cc2)nc1CS(=O)CC(=O)NCCCN1CCCC(C)C1` (stereo not shown) was tested. Which “hERG current change (%, negative = inhibition) at 10uM” value did it give?
Answer: -36.8%

Question: Which “hERG current change (%, negative = inhibition) at 10uM” value does the source give for `CCOC(=O)C1CCCN(CC(=O)Nc2c(C(=O)OC)[nH]c3ccc(C)cc23)C1` (stereo not shown) here?
Answer: -36.1%

Question: Which “hERG current change (%, negative = inhibition) at 10uM” value does the source give for `COc1ccc(CNC(=O)COc2ccc([N+](=O)[O-])cc2)cc1` here?
Answer: -64.5%

Question: Which “hERG current change (%, negative = inhibition) at 10uM” value does the source give for `CC1(C)CC(=O)C=C(C(=O)N2CCCC(C(=O)c3cccc(Cl)c3)C2)O1` (stereo not shown) here?
Answer: -31%

Question: For `CCN1CCCC(OC(=O)Nc2ccccc2)C1` (stereo not shown), which “hERG current change (%, negative = inhibition) at 10uM” value is on record?
Answer: 2.47%

Question: `Cc1ccc(C)c(CN2C(=O)CSc3ccc(C(=O)NCC(C)CN4CCC(C)CC4)cc32)c1` (stereo not shown) was tested. Which “hERG current change (%, negative = inhibition) at 10uM” value did it give?
Answer: -75.8%

Question: With `COc1ccc(S(=O)(=O)N2CCCCCC2)cc1C(=O)N(C)Cc1ccc(C)cc1` as the compound, how does the “hERG current change (%, negative = inhibition) at 10uM” value read?
Answer: -40.3%

Question: `Cc1cc(NC(=O)C23CC4CC(CC(C4)C2)C3)n[nH]1` was tested. Which “hERG current change (%, negative = inhibition) at 10uM” value did it give?
Answer: -0.917%

Question: For `Cc1cc(Cl)ccc1NC(=O)CN1CCN(C(=O)c2ccco2)CC1`, which “hERG current change (%, negative = inhibition) at 10uM” value is on record?
Answer: -73.6%

Question: How did the “hERG current change (%, negative = inhibition) at 10uM” value turn out when `CC(=O)c1ccc(NC(=O)C2=CC(c3ccco3)=NS(=O)(=O)N2C)cc1` was run?
Answer: -7.75%

Question: `O=C1CCCCCC1C1(O)C(=O)Nc2ccccc21` (stereo not shown) was tested. Which “hERG current change (%, negative = inhibition) at 10uM” value did it give?
Answer: -1.78%

Question: Which “hERG current change (%, negative = inhibition) at 10uM” value does the source give for `COc1ccc(OC)c2[nH]c(=O)c(CCNS(=O)(=O)c3ccc(F)cc3)cc12` here?
Answer: 1.59%

Question: With `CN(C)S(=O)(=O)c1cccc(NC(=O)c2cccc(S(=O)(=O)N3CCc4ccccc43)c2)c1` as the compound, how does the “hERG current change (%, negative = inhibition) at 10uM” value read?
Answer: -4.62%

Question: Which “hERG current change (%, negative = inhibition) at 10uM” value does the source give for `CCOC(=O)c1c(-c2ccccc2)csc1NC(=O)c1cc(S(=O)(=O)N2CCOCC2)ccc1C` here?
Answer: 2.23%

Question: With `CC(C)=CCCC(C)NC(=O)NC1CCCCC1` (stereo not shown) as the compound, how does the “hERG current change (%, negative = inhibition) at 10uM” value read?
Answer: -3.64%

Question: Which “hERG current change (%, negative = inhibition) at 10uM” value does the source give for `COc1ccc(-c2nc3ccccc3n2OCC(=O)O)cc1` here?
Answer: 18.5%

Question: For `COc1ccc(C2CC(c3ccc(C)o3)=NN2C(C)=O)cc1` (stereo not shown), which “hERG current change (%, negative = inhibition) at 10uM” value is on record?
Answer: 7.14%

Question: Which “hERG current change (%, negative = inhibition) at 10uM” value does the source give for `Cc1ccccc1NC(=O)CN1CCN(C(=O)c2ccco2)CC1` here?
Answer: -29.4%

Question: `COc1ccc(NS(=O)(=O)c2cc3c(cc2C)N(C)CCO3)cc1` was tested. Which “hERG current change (%, negative = inhibition) at 10uM” value did it give?
Answer: -10.5%

Question: For `COc1cc2c(cc1NC(=O)CCC(=O)O)oc1ccccc12`, which “hERG current change (%, negative = inhibition) at 10uM” value is on record?
Answer: 18.5%

Question: Which “hERG current change (%, negative = inhibition) at 10uM” value does the source give for `COc1ccc(NS(=O)(=O)c2ccc(N3CCOCC3)c(NC(=O)c3ccc(OC)cc3)c2)cc1` here?
Answer: -1.38%

Question: How did the “hERG current change (%, negative = inhibition) at 10uM” value turn out when `CN(Cc1ccccc1)C(=O)COC(=O)c1cc([N+](=O)[O-])ccc1N1CCOCC1` was run?
Answer: -56.7%

Question: With `Cc1cc(C(=O)NC2CCCN(Cc3ccc(Cl)cc3)C2)n(C)n1` (stereo not shown) as the compound, how does the “hERG current change (%, negative = inhibition) at 10uM” value read?
Answer: -16%

Question: Which “hERG current change (%, negative = inhibition) at 10uM” value does the source give for `O=C(c1ccc2c(c1)OCO2)C1CCCN(Cc2ccccn2)C1` (stereo not shown) here?
Answer: -30.9%

Question: How did the “hERG current change (%, negative = inhibition) at 10uM” value turn out when `COc1ccc(-c2cc3c(=O)n(CC(=O)NCCCN4CCC(N5CCCCC5)CC4)ncn3n2)cc1` was run?
Answer: 21.5%

Question: Which “hERG current change (%, negative = inhibition) at 10uM” value does the source give for `Cc1noc(C)c1-c1nnc(-c2ccc(C(F)(F)F)cc2)o1` here?
Answer: 4.76%

Question: How did the “hERG current change (%, negative = inhibition) at 10uM” value turn out when `Clc1cccc(CN2CCN(c3nc4nonc4nc3NC3CC3)CC2)c1` was run?
Answer: -65.4%

Question: Which “hERG current change (%, negative = inhibition) at 10uM” value does the source give for `CCCCN(Cc1ccccc1)C1CCN(CCc2ccccc2)CC1` here?
Answer: -72.2%

Question: How did the “hERG current change (%, negative = inhibition) at 10uM” value turn out when `CC(C)CNC(=O)c1ccccc1SCC(=O)NC12CC3CC(CC(C3)C1)C2` was run?
Answer: -5.62%

Question: How did the “hERG current change (%, negative = inhibition) at 10uM” value turn out when `COc1ccccc1CNC(=O)CCC(=O)N1CCOc2ccc(Cl)cc21` was run?
Answer: -5.43%

Question: For `O=c1ccc(Cl)cn1Cc1ccccc1F`, which “hERG current change (%, negative = inhibition) at 10uM” value is on record?
Answer: 5.34%

Question: For `CN(C1CCCCC1)S(=O)(=O)c1ccc2c(c1)c(=O)c(C(=O)NCCCN1CCCC1)cn2C`, which “hERG current change (%, negative = inhibition) at 10uM” value is on record?
Answer: -25.6%
